# Test results: PubChem BioAssay AID598 (SRMLSC, 2007)
# Screen size: about 85,000 compounds; about 5,100 (6%) were called active.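 Rule for the calls: active = viability at or below 40%; inactive = viability above 40%.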 Only a selection was taken, and actives are over-represented in it overall.
# Experiment: proliferation blockers of H69AR lung cancer cells, primary screen, cell-based, human, 86K library (AID 598);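 note: multidrug resistant small cell line overexpressing MRP-1 efflux transporter; 100% = mean luminescence of untreated control wells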
# Settings: H69AR lung tumor viability, ATP luminescence, 72 h; at 10 µM; active compounds read low
row,SMILES,viability
1,CCn1c(C)nc2cc(C(=O)NNS(=O)(=O)c3ccc(C)cc3C)ccc21,95.5% (inactive)
2,CC/S(CC1CC1(Cl)Cl)=N\S(=O)(=O)c1ccc(C)cc1 (stereo not drawn),76.7% (inactive)
3,CC1CCN(C(=O)c2cc3nc(C4CC4)cc(C(F)(F)F)n3n2)CC1,97.6% (inactive)
4,COC(=O)CSC1=C(C#N)C(c2ccccc2OC)C(C(=O)OC)C(=O)N1 (stereo not drawn),94.8% (inactive)
5,Nc1nonc1-c1nc2ccccc2n1CCC(=O)O,109% (inactive)
6,COc1ccccc1-n1c(CNC(=O)c2ccccc2)nnc1SCC(=O)Nc1nnc(C)s1,108% (inactive)
7,O=C(Cn1c(=O)sc2ccccc21)Nc1nc2c(s1)CCCC2,63.2% (inactive)
8,Cc1ccc(NC(=O)N2CCC(c3nc4c(nnn4Cc4c(F)cccc4Cl)c(=O)[nH]3)CC2)cc1,67.6% (inactive)
9,CCC(C)Sc1nc2c(c(=O)[nH]c(=O)n2C)n1CC(O)COc1cccc2ccccc12 (stereo not drawn),30.7% (active)
10,CCCCN(CCCC)C(=O)CCS(=O)(=O)c1ccc2c(c1)n(C)c(=O)c(=O)n2C,70.2% (inactive)
11,Cn1c(C(=O)NCCCN2CCN(c3cccc(Cl)c3)CC2)cc2c(=O)n(C)c3ccccc3c21,1.66% (active)
12,CCn1c(CC(=O)Nc2ccc(C)cc2)nnc1SCC(=O)Nc1nc(C)cs1,111% (inactive)
13,COc1ccc2c(c1)cc1n2CCN=C1NN,90.8% (inactive)
14,Cn1c(=O)c2c(nc(N3CCCCCC3)n2CC(=O)c2ccc(Br)cc2)n(C)c1=O,46.8% (inactive)
15,Cc1ccc(OCC(=O)Nc2ccc(-c3nnc(-c4ccco4)o3)cc2)cc1,90.5% (inactive)
16,O=C(CSc1nc2cccnc2n1Cc1ccccc1)N1CCc2ccccc21,70.1% (inactive)
17,COC(=O)c1cc(NC(=O)C2C3C=CC(C3)C2C(=O)O)cc(C(=O)OC)c1 (stereo not drawn),94.8% (inactive)
18,O=C(Nc1ccc2ccccc2c1)Nc1ccc2snnc2c1,7.33% (active)
19,CCS(=O)(=O)Nc1ccc(C2=NN(S(=O)(=O)c3ccc(F)cc3)C(c3ccco3)C2)cc1 (stereo not drawn),81.9% (inactive)
20,COc1ccc(Nc2nc(=O)[nH]nc2C)cc1,95.5% (inactive)
21,CCCCCN1CC(O)=C(c2ccccc2)C1=N,88.7% (inactive)
22,CCN(CC)C(=O)CSc1nnc(-c2cccc(OC)c2)o1,76.1% (inactive)
23,CCOC(=O)c1cnc(SCC(=O)Nc2ccccc2C(=O)OC)nc1N,87.2% (inactive)
24,CCc1c(-c2ccccc2)nc(N)c(C#N)c1-c1cccs1,36% (active)

row,SMILES,viability
1,CCCN1CC=C2C(C#N)=C(N)C(C#N)(C#N)C(c3cc(OC)ccc3OC)C2C1 (stereo not drawn),31.8% (active)
2,CCOc1nc(-c2ccc(OC)cc2)ccc1-c1noc(-c2cc(OC)c(OC)c(OC)c2)n1,13.9% (active)
3,COc1ccc(N2CCN(Cc3cc(=O)oc4ccc5ccccc5c34)CC2)cc1,71.9% (inactive)
4,CCOC(=O)N1CCN(C(c2cccnc2)c2ccc3cccnc3c2O)CC1 (stereo not drawn),35.2% (active)
5,CC(C)CCNc1nc(N2CCCC2)c2c(c1C#N)CCN(C)C2,1.84% (active)
6,Cc1cccc(NC(=O)Nc2cccc(Oc3c(F)c(F)c(F)c(F)c3F)c2)c1,8.13% (active)
7,CCC(c1nnnn1Cc1ccco1)N(Cc1cc2cc(OC)ccc2[nH]c1=O)C1CCCCC1 (stereo not drawn),76.8% (inactive)
8,CC(=O)N1CCN(c2cccc(C)c2C)CC1,107% (inactive)
9,CN=C1SC(CC(=O)Nc2ccc(C(=O)O)cc2)C(=O)N1C (stereo not drawn),97.5% (inactive)
10,CNC(=O)c1nnc(Cc2ccc(Cl)cc2)o1,97.8% (inactive)
11,O=C(CCN1C(=O)c2ccccc2C1=O)Nc1cccc(F)c1,98.2% (inactive)
12,Cn1nc(-c2ccc(Cl)cc2)c2cc(C(=O)NCc3ccco3)sc21,68.1% (inactive)
13,Cc1nc2ccccc2c(=O)n1CCCn1ccnc1,99% (inactive)
14,COC(=O)c1nc2ccccc2s1,86.8% (inactive)
15,CC1(C)CC(CC(=O)O)C(=O)O1 (stereo not drawn),98% (inactive)
16,COCCCn1c(SCC(=O)Nc2ccccc2)nnc1-c1ccncc1,95.9% (inactive)
17,O=C(CSc1nnc(-c2ccco2)n1-c1ccccc1)NCCc1ccccc1,82% (inactive)
18,CCC(C(=O)NC1CCCC1)N(C(=O)c1snc(C(N)=O)c1N)c1ccc2c(c1)OCCO2 (stereo not drawn),33.1% (active)
19,CC(=O)c1ccc2c(c1)c1ccccc1n2CC(C)C,73.2% (inactive)
20,CCCc1[nH]nc2c1C(c1ccc(Br)s1)C(C#N)=C(N)O2 (stereo not drawn),1.42% (active)
21,CCOC(=O)C1CCN(C(=O)Nc2ccc(Cl)cc2)CC1,101% (inactive)
22,O=C(OCc1nnc(-c2ccccc2)o1)c1ccc2c(c1)C(=O)N(CCc1ccccc1)C2=O,33.8% (active)
23,OC(COc1cccc2ccccc12)CN1CCN(c2ccccn2)CC1 (stereo not drawn),86.3% (inactive)
24,CCN(CC)CCn1c2ccc(Cl)cc2c2nc(C)sc21,20.6% (active)

row,SMILES,viability
1,COc1ccccc1-c1c(C)nn2c(C)c(C(C)=O)cnc12,89.8% (inactive)
2,CCOC(=O)c1ccccc1NS(=O)(=O)c1ccc(OC)cc1,18.2% (active)
3,CCC1CCCCN1CCCNC(=O)C1CCC(Cn2c(=O)[nH]c3ccccc3c2=O)CC1 (stereo not drawn),77.4% (inactive)
4,CCCn1c(C)cc(C(=O)COC(=O)c2c(C)nn(-c3ccccc3)c2C)c1C,100% (inactive)
5,Cc1cccc(NC(=O)CN2C(=O)CNC2=O)c1,91.7% (inactive)
6,CCOC(=O)c1sc(NC(=O)CCN2CCOCC2)c(C(=O)OCC)c1C,45.7% (inactive)
7,COc1ccc(NC(=O)Nc2ccc3nc(C)c(C)nc3c2)cc1,90.7% (inactive)
8,O=C(Nc1ccc2oc(-c3ccc4ccccc4c3)nc2c1)c1cccs1,2.65% (active)
9,COc1ccc(NC(=O)CC2COc3ccccc3O2)c(OC)c1 (stereo not drawn),105% (inactive)
10,Cc1cccc(-n2nc3c(c2NC(=O)c2ccc(Br)o2)CSC3)c1C,59.7% (inactive)
11,CCOC(=O)c1[nH]c(C)c(C(=O)OCC(=O)N2c3ccccc3CC2C)c1C (stereo not drawn),87% (inactive)
12,CCC(C)NC(=O)CSC1=Nc2ccccc2C2=NC(CCC(=O)NCc3ccco3)C(=O)N12 (stereo not drawn),90.7% (inactive)
13,CCOc1ccc(N(CC(=O)OC)S(=O)(=O)c2c(C)noc2C)cc1,96.6% (inactive)
14,CN(C)CCSc1nc(N)c2c3c(sc2n1)COC(C)(C)C3,91.2% (inactive)
15,O=C(NCC1CCC(C(=O)O)CC1)OCc1ccccc1 (stereo not drawn),98.5% (inactive)
16,O=C(CSC1=Nc2ccccc2C2=NC(CC(=O)NCc3ccco3)C(=O)N12)NCc1ccco1 (stereo not drawn),85.9% (inactive)
17,O=C(COc1ccccc1)Nc1nonc1NC(=O)COc1ccccc1,93.3% (inactive)
18,C/C(=C\C(=O)c1cccnc1)Nc1ccc(C)c(C)c1,93.1% (inactive)
19,COc1ccc(S(=O)(=O)Nc2ccc(F)cc2)c(C)c1C,101% (inactive)
20,O=c1[nH][nH]c(C(F)(F)F)c1C=NCc1ccccc1Cl,81.2% (inactive)
21,COc1ccccc1-c1nc(C#N)c(N2CCC(C(N)=O)CC2)o1,95.8% (inactive)
22,CCCC1(C(=O)OCC)NC(c2ccc(N(C)C)cc2)C2C(=O)N(c3ccc4c(c3)OCCO4)C(=O)C21 (stereo not drawn),80% (inactive)
23,CCCCOC(=O)Cn1c(=N)n(CCN(CC)CC)c2ccccc21,91.2% (inactive)
24,COc1ccc2oc(=O)c(C(=O)N3CCN(c4ccccc4F)CC3)cc2c1,108% (inactive)

row,SMILES,viability
1,CC(=O)N1CCN(CCN=CC2=C(O)CC(C)(C)CC2=O)CC1,101% (inactive)
2,O=C(Nc1ccon1)c1sc2ccccc2c1Cl,88.1% (inactive)
3,O=C(CC12CC3CC(CC(C3)C1)C2)Nc1ccc2c(c1)COC2=O,90.9% (inactive)
4,CCOc1ccc2[nH]c(=O)c(CN(Cc3nnnn3Cc3ccccc3)CC3CCCO3)cc2c1 (stereo not drawn),34.3% (active)
5,Cc1cc(NC(=O)Nc2ccccc2)n(-c2ccccc2)n1,92.7% (inactive)
6,COC(=O)c1c(NC(=O)CSc2nncs2)sc2c1CCCCC2,50.8% (inactive)
7,CCCC(=O)Nc1ccc(Cl)c(NC(=O)c2ccc(Br)o2)c1,28.2% (active)
8,Cc1cccc(-c2noc(-c3ccc(F)cc3)n2)c1,91.5% (inactive)
9,O=C(/C=C/NNC(=O)c1cccc(Br)c1)c1ccccc1,61.5% (inactive)
10,COc1ccc(C2=NO[C@@H]3C(=O)N(Cc4ccccc4)C(=O)[C@H]23)cc1OC,95.8% (inactive)
11,COc1cccc(OCC(O)CN2CCN(CCO)CC2)c1 (stereo not drawn),96.9% (inactive)
12,Cc1ccc(NC(=O)Nc2ccc3oc(C)nc3c2)cc1,74.5% (inactive)
13,CC(=O)C1=C(C)NC(C)=C(C(C)=O)C1c1cn(-c2ccccc2)nc1-c1cccs1,93.4% (inactive)
14,CC(C)n1c(-c2cccs2)nc2ccccc21,89.8% (inactive)
15,CC(=O)c1cccc(NC(=O)Nc2ccc(C)cc2)c1,95.3% (inactive)
16,Cc1ccc(-n2nc3cc(C)c(NC(=O)c4cccnc4)cc3n2)cc1,82% (inactive)
17,CCc1ccc(CNC(=O)CCc2nc(-c3cccs3)no2)cc1,98.2% (inactive)
18,O=C(CSc1nnc(-c2cccnc2)n1Cc1ccco1)c1ccc(Cl)cc1,95.3% (inactive)
19,NC(=O)c1ncc(C(F)(F)F)cc1Oc1ccc(F)cc1,102% (inactive)
20,Cc1cccc(C)c1NC(=O)CCCSc1nnc(-c2ccco2)n1-c1ccccc1,34.3% (active)
21,COc1ccc(-c2cn(-c3ccc(C)cc3)c(=O)n2CC(=O)Nc2ccc(OC)c(OC)c2)cc1,76.5% (inactive)
